The values that follow come from PubChem BioAssay (NCI).

The panel holds about 83,000 compounds, 20% with a hit somewhere; the sample as a whole holds those more often.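 Plates (96-well) were seeded with cells, treated with compound at one concentration, and incubated for 48 hours before percent growth was determined.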 A number with no mark means an inactive call. Active and inactive are the calls of the source. How the source made its calls: active means growth percent below 10; inactive means the rest.

Some test systems named below: K-562 leukemia; MALME-3M melanoma; MDA-MB-231 breast; RXF 393 renal; SF-268 CNS; SF-295 CNS; SF-539 CNS; UACC-257 melanoma; M14 melanoma; HCT-15 colon.
Holding throughout (experiment): NCI-60 one-dose screen, 48 h (100 = growth as untreated, 0 = no growth, -100 = all killed)
Holding throughout (settings): 10 µM

In the case of `Cc1ccc(C)c(C(O)(c2cc(C)ccc2C)C2(O)CCCCC2)c1`, the growth was 87.3% in the assay on K-562 leukemia; 91.7% with MALME-3M melanoma; 96.9% with MDA-MB-231 breast; 91% with RXF 393 renal; 94.2% in the assay with SF-268 CNS; 95.9% in the assay on SF-295 CNS. Further, the growth with SF-539 CNS was 94.6%; with UACC-257 melanoma it was 102%; with M14 melanoma it was 98.6%; with HCT-15 colon, 94.5%.

`OCC1OC(n2cnc3c(N/N=C\c4ccccn4)ncnc32)C(O)C1O` (stereo not given): the growth in the assay with K-562 leukemia was 17.6%; with MALME-3M melanoma, -14.6% (active); in the assay with MDA-MB-231 breast it was 42.5%; in the assay on RXF 393 renal, 33.4%; in the assay with SF-268 CNS, 21.5%; with SF-295 CNS, -1.12% (active). The growth was 9.72% (active) in the assay with SF-539 CNS, 38% in the assay on UACC-257 melanoma, 8.81% (active) in the assay on M14 melanoma and 25.8% in the assay on HCT-15 colon.

Consider `COc1cc(OC)cc(-c2cncn2-c2ccc(-c3nc4cc(OC)cc(OC)c4s3)cc2)c1`, for which the growth with K-562 leukemia is 19.2%; with MALME-3M melanoma it was 48%; in the assay with MDA-MB-231 breast it was 66.5%; in the assay on RXF 393 renal, 58.1%; with SF-268 CNS, 68.5%; with SF-295 CNS it was -22% (active). Also, the growth with SF-539 CNS is 62.6%; in the assay on UACC-257 melanoma it was 82.4%; with M14 melanoma it was 38.8%; in the assay on HCT-15 colon, 48.4%.

On to `COc1ccc(Nc2nc3ccc(NC(=O)NC4CCCCC4)cc3[nH]c2=O)cc1`, for which the growth was 77.1% in the assay on K-562 leukemia; 102% in the assay on MALME-3M melanoma; 70.8% with MDA-MB-231 breast; 48.1% in the assay on RXF 393 renal; 91.4% in the assay on SF-268 CNS; 82.6% in the assay on SF-295 CNS. Also, the growth with SF-539 CNS was 68.8%; with UACC-257 melanoma, 90.4%; in the assay on M14 melanoma, 103%; in the assay on HCT-15 colon, 83.2%.

As for `CCCCOC(=O)Oc1ccc(C(=O)Oc2ccc(OCC)cc2)cc1`, the growth with K-562 leukemia is 109%; in the assay with MALME-3M melanoma, 109%; in the assay with MDA-MB-231 breast, 97.9%; in the assay with RXF 393 renal, 102%; in the assay on SF-268 CNS, 95.5%; in the assay with SF-295 CNS, 109%. The growth is 86.2% in the assay with SF-539 CNS, 99.5% with UACC-257 melanoma, 96.7% in the assay with M14 melanoma and 102% in the assay on HCT-15 colon.

On to `O=C(Nc1cccc(-n2cc(-c3ccncc3)c(-c3ccc(O)c(Cl)c3)n2)c1)c1ccc(Cl)c(Cl)c1`, for which the growth is 30.1% in the assay with K-562 leukemia; 29.5% in the assay on MALME-3M melanoma; -19.9% (active) with MDA-MB-231 breast; 16% in the assay with RXF 393 renal; 74.1% in the assay on SF-268 CNS; 13.9% in the assay with SF-295 CNS. Moreover, the growth in the assay with SF-539 CNS was 35.8%; in the assay with UACC-257 melanoma it was 10.8%; with M14 melanoma, 29.2%; in the assay on HCT-15 colon it was 24%.

Regarding `CC(=O)N(C)c1ccc(Nc2ccc(Nc3ccc(N(C)C(C)=O)cc3)c3c2C(=O)c2ccccc2C3=O)cc1`, the growth is 55.8% in the assay with K-562 leukemia; 113% in the assay on MALME-3M melanoma; 49.3% in the assay with MDA-MB-231 breast; 81.7% in the assay on RXF 393 renal; 76.5% with SF-268 CNS; 81.2% with SF-295 CNS. The growth in the assay with SF-539 CNS is 76.3%; with UACC-257 melanoma, 74.5%; with M14 melanoma it was 86.1%; in the assay with HCT-15 colon, 79.8%.

Turning to `COc1cccc(-c2cc(-c3cccc(NS(C)(=O)=O)c3)nc(N)c2C#N)c1O`, the growth in the assay on K-562 leukemia was 17.1%; in the assay on MALME-3M melanoma, -5.49% (active); in the assay with MDA-MB-231 breast, 53.7%; in the assay with RXF 393 renal it was 29.3%; with SF-268 CNS, 42.6%; in the assay with SF-295 CNS, -1.4% (active). Moreover, the growth in the assay with SF-539 CNS is 3.03% (active); in the assay with UACC-257 melanoma, 79.8%; in the assay with M14 melanoma, 41.3%; with HCT-15 colon it was 26.7%.

Turning to `COc1cc2nc(Nc3cccc(NC(C)=O)c3)nc(N)c2cc1OC`, the growth in the assay on K-562 leukemia is 103%; in the assay on MALME-3M melanoma, 101%; in the assay with MDA-MB-231 breast, 86.9%; in the assay with RXF 393 renal, 94.1%; with SF-268 CNS, 92.3%; in the assay on SF-295 CNS it was 131%. Also, the growth in the assay on SF-539 CNS was 101%; in the assay on UACC-257 melanoma, 98.3%; with M14 melanoma, 107%; in the assay on HCT-15 colon, 93.8%.

Take `O=C(N/N=C/c1ccccc1O)C(O)(c1ccccc1)c1ccccc1`: the growth in the assay on K-562 leukemia is 52.9%; in the assay with MALME-3M melanoma, 74%; in the assay with MDA-MB-231 breast, 60.5%; in the assay with RXF 393 renal it was 85.2%; with SF-268 CNS it was 46.8%; with SF-295 CNS it was -12.8% (active). Further, the growth in the assay on SF-539 CNS is 60.6%; in the assay on UACC-257 melanoma, 68.6%; with M14 melanoma it was 57.4%; with HCT-15 colon, 32%.

Consider `CC(=O)c1nc2ccccc2n1CCN1CCN(C)CC1`, for which the growth is 15.3% with K-562 leukemia; 17.6% in the assay on MALME-3M melanoma; 42.9% in the assay with MDA-MB-231 breast; 48% with RXF 393 renal; 48.1% with SF-268 CNS; 153% with SF-295 CNS. For the same molecule, the growth in the assay on SF-539 CNS is 35.3%; in the assay on UACC-257 melanoma, 49.8%; in the assay on M14 melanoma, 20.5%; in the assay on HCT-15 colon it was 98.9%.

Take `CCCC1(CC(=O)O)OCCc2c1[nH]c1ccccc21` (stereo not given): the growth is 156% in the assay on K-562 leukemia; 98.8% with MALME-3M melanoma; 103% in the assay with MDA-MB-231 breast; 100% with RXF 393 renal; 103% in the assay with SF-268 CNS; 102% in the assay with SF-295 CNS. The growth with SF-539 CNS is 112%; in the assay on UACC-257 melanoma it was 103%; with M14 melanoma, 112%; in the assay with HCT-15 colon, 107%.

With `CCOC(=O)c1ccoc1`, the growth in the assay on K-562 leukemia is 93.8%; in the assay on MALME-3M melanoma, 100%; in the assay on MDA-MB-231 breast, 128%; in the assay on RXF 393 renal, 110%; in the assay with SF-268 CNS, 108%; in the assay on SF-295 CNS, 108%. The growth in the assay on SF-539 CNS is 95.6%; with UACC-257 melanoma it was 80.3%; with M14 melanoma, 106%; in the assay with HCT-15 colon, 97%.
